Laboratory results published in the supplement of paper PMC6555819.

Columns and labels:
Assay in all cases: PBM binding z-score (relative to random genomic background probes); higher = stronger binding; sequences stand for … in GC…GCGATTGACAGCGTAGAATGAAGG
[1] = tested on: RARb homodimer (NR concentration 270 nM)
How it was run: (§1)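 Regression normalization was applied to scanned fluorescence from custom Agilent 4×180K protein-binding microarrays. Before scanning, arrays were incubated 1 h with ligand-free nuclear receptor dimers, and binding was detected with antibodies against each partner (one per run). Binding z-scores use the random background probes as reference.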

[2] = tested on: RARg:RXRa (NR concentration 270 nM, RXRa partner concentration 90 nM)
How it was run: as §1

[3] = tested on: RARg homodimer (NR concentration 270 nM)
How it was run: as §1

[4] = tested on: RXRa DBDmut IVT, anti-RXR (DBD mutation: RXRa K156A/R161A, NR concentration 90 nM)
How it was run: as §1

[5] = tested on: RXRa homodimer (NR concentration 180 nM)
How it was run: as §1

[6] = tested on: THRa:RXRa (NR concentration 90 nM, RXRa partner concentration 90 nM)
How it was run: as §1

[7] = tested on: THRa homodimer (NR concentration 90 nM)
How it was run: as §1

[8] = tested on: VDR homodimer (NR concentration 270 nM)
How it was run: as §1

| Sequence | PBM binding z-score [1] | PBM binding z-score [2] | PBM binding z-score [3] | PBM binding z-score [4] | PBM binding z-score [5] | PBM binding z-score [6] | PBM binding z-score [7] | PBM binding z-score [8] |
| --- | --- | --- | --- | --- | --- | --- | --- | --- |
| ACGGACAGGTGAGTGAAGGTAACTCAGCTGGACG | 0.226 | 0.31 | 0.674 | -0.495 | 0.344 | 1.69 | -0.483 | -0.502 |
| ATATGTAGGTCACATCCGGGTCATTCAGGCTATG | 4.84 | 6.67 | 5.7 | 2.15 | 5.28 | 4.65 | 2.94 | 3.78 |
| ATCGAAAGGCCGAGGTGAGTATAGAGAAAGGGAA | 0.669 | 0.835 | 1.25 | -0.863 | 0.294 | 0.936 | 0.0762 | -0.433 |
| CATACAGGGTCTGCTAGGCCAGAGTAGGGACGGC | -0.0672 | -0.0355 | 0.276 | -0.952 | 0.034 | 0.13 | -0.32 | -0.486 |
| TAGCCTAGGTCATTCAGGGGCCAGTAAAGAAAGC | 3.38 | 6.24 | 4.69 | 1.5 | 3.27 | 3.63 | 0.491 | 1.24 |
| ACTCGGAGGACAAAGGTCAGAGCCACGCCAGTGA | 4.56 | 6.18 | 5.6 | 1.27 | 6.11 | 3.55 | 0.686 | 1.13 |
| TAGGCTAGGTCATGGGCCAGTATACCACGCGAAC | 2.94 | 4.33 | 4.94 | 0.455 | 3.29 | 3.11 | 1.2 | 0.234 |
| GGAACGAGCGCAAGTTGATAGCAGAGTTTGATGG | -0.846 | -0.499 | -0.47 | 0.0943 | -0.499 | -1.01 | -0.971 | -0.311 |
| GCTTACGGGTCGAAGGTTATAGCATGAATAGAAT | 0.86 | 2.31 | 1.28 | 0.891 | 3.72 | 1.55 | -0.161 | 0.682 |
| CGTCAAAGTTCGACTAAGGTAACGTAAAGCACGC | 1.77 | 2.14 | 1.99 | 2.97 | 1.5 | 4.99 | 1.58 | 1.03 |
| CAAACTAGGTCTAGAGGTCAAAGTCCGCTTCCCG | 4.55 | 5.26 | 4.46 | 1.89 | 5.98 | 3.8 | 1.56 | 4.46 |
| GGAACGAGGACATTCGAGTTGATAGCATGGCGAT | -0.261 | 0.285 | 0.773 | 2.25 | 0.11 | 2.2 | 0.823 | 1.65 |
| TCGAGTAGGTTACCAATGGGGCATTTAGCTTTCT | 0.597 | 1.09 | 0.384 | 0.219 | 0.324 | -0.0531 | -0.844 | -0.414 |
| TAGCCTAGGTCATGCGGGCCAGTAAAGTGTCGGC | 2.88 | 3.9 | 4.1 | 1.04 | 2.94 | 2.98 | 0.78 | 0.405 |
